{"source": "PubChem BioAssay AID1259421", "about": "(Broad Institute, 2018)", "note": "“And” between values parts separate entries of the source, which are not always exact repeats. Equal entries are not always repeated. Hit rate of the full screen: of about 6,400 compounds, about 610 (9.5%) were called active. Cut-off read from the data, not from the text of the source: active = activity change below about -70%; inconclusive = no clear call, values can overlap the other calls; inactive = above that. The list comes from a sample in which actives are over-represented; it also holds similar structures and randomly drawn compounds. More than one record can exist for a structure, and the calls need not agree."}
{"experiment": "T. gondii ME49Luc in HeLa cells, luciferase assay, 72 h, no IFN-y (AID 1259421)", "conditions": "stronger effect = lower value, concentration not given here"}
{"smiles": "C=C1/C(=C\\C=C2/CCC[C@]3(C)[C@@H]([C@H](C)/C=C/C=C/C(O)(CC)CC)CC[C@@H]23)C[C@@H](O)C[C@@H]1O", "activity change, negative = inhibition": "17.9% (inactive)"}
{"smiles": "CC(=O)O[C@]1(C(C)=O)CC[C@H]2[C@@H]3C=C(C)C4=CC(=O)CC[C@@H]4[C@H]3CC[C@@]21C", "activity change, negative = inhibition": "8.45% (inactive)"}
{"smiles": "CO[C@@H]1[C@@H](O[C@@H]2O[C@H](C)[C@@H](O[C@H]3C[C@@](C)(O)[C@H](O)[C@H](C)O3)[C@H](N(C)C)[C@H]2O)[C@@H](CC=O)C[C@@H](C)[C@@H](O[C@H]2CC[C@H](N(C)C)[C@@H](C)O2)/C=C/C=C/C[C@H](C)OC(=O)C[C@H]1O", "activity change, negative = inhibition": "4.59% (inactive)"}
{"smiles": "C[C@]12C=CC(=O)C=C1CCC1C2C(=O)C[C@@]2(C)C1CC[C@]2(O)C(=O)CO", "note": "(some centres not stated)", "activity change, negative = inhibition": "-0.495% (inactive)"}
{"smiles": "CC(N)=NCCCC[C@H](N)C(=O)O", "activity change, negative = inhibition": "11.5% (inactive)"}
{"smiles": "N#Cc1ccncn1", "activity change, negative = inhibition": "17.2% (inactive)"}
{"smiles": "COc1cc2c(Oc3ccc(NC(=O)C4(C(=O)Nc5ccc(F)cc5)CC4)cc3F)ccnc2cc1OCCCN1CCOCC1", "activity change, negative = inhibition": "-67.4% (inactive)"}
{"smiles": "CCOC(=O)C1=CCCC[C@H]1S(=O)(=O)Nc1ccc(F)cc1Cl", "activity change, negative = inhibition": "18.7% (inactive)"}
{"smiles": "O=C(c1ccc(OCCCc2cnc[nH]2)cc1)C1CC1", "activity change, negative = inhibition": "31.1% (inactive)"}
{"smiles": "CC(SC(=O)c1cccs1)C(=O)NCC(=O)O", "note": "(configuration not stated)", "activity change, negative = inhibition": "13% (inactive)"}
{"smiles": "O=C(c1ccc(CN2CCOCC2)cc1)N1CCN(C2CC2)CC1", "activity change, negative = inhibition": "10.6% (inactive)"}
{"smiles": "CC[C@@H](C(=O)O)[C@@H]1O[C@@H]([C@@H](C)[C@H](O)[C@H](C)C(=O)[C@H](CC)[C@H]2O[C@]3(C=C[C@@H](O)[C@]4(CC[C@@](C)(C5CC[C@](O)(CC)[C@H](C)O5)O4)O3)[C@H](C)C[C@@H]2C)[C@@H](C)C[C@H]1C", "note": "(some centres not stated)", "activity change, negative = inhibition": "-82.4% (active)"}
{"smiles": "CO[C@H]1CC(O[C@@H]2/C(C)=C/C[C@@H]3C[C@@H](C[C@]4(CC[C@H](C)[C@@H](C5CCCCC5)O4)O3)OC(=O)[C@@H]3C=C(C)/C(=N/O)[C@H]4OC/C(=C\\C=C\\[C@@H]2C)[C@]43O)O[C@@H](C)C1O", "note": "(some centres not stated)", "activity change, negative = inhibition": "-64.5% (inactive) and -40.6% (inactive)"}
{"smiles": "CC(=O)[C@H]1CCC2C3C[C@H](C)C4=CC(=O)CC[C@]4(C)C3[C@@H](O)C[C@@]21C", "note": "(some centres not stated)", "activity change, negative = inhibition": "-2.39% (inactive)"}
{"smiles": "Cc1cccc(-c2[nH]c(C(C)(C)C)nc2-c2ccc3c(c2)OCO3)n1", "activity change, negative = inhibition": "-75.7% (active)"}
{"smiles": "Cc1cc(=O)c2c(O)c3c(O)cc(O)c4c5c(O)cc(O)c6c(O)c7c(=O)cc(C)c8c1c2c(c34)c(c65)c78", "activity change, negative = inhibition": "-7.43% (inactive)"}
{"smiles": "COc1cc2nc(N3CCCN(C)CC3)nc(NC3CCN(Cc4ccccc4)CC3)c2cc1OC", "activity change, negative = inhibition": "-91.5% (active)"}
{"smiles": "CC1(COc2ccc3c(c2)ncn3-c2ccc3cccc(N4CCC(N)CC4)c3n2)COC1", "activity change, negative = inhibition": "-73.4% (active)"}
{"smiles": "CCCNC(=O)Nc1ccc(Oc2ncnc3cc(OC)c(OC)cc23)cc1Cl", "activity change, negative = inhibition": "6.99% (inactive)"}
{"smiles": "C=C1/C(=C/C=C2\\CCC[C@]3(C)[C@@H]([C@H](C)/C=C/[C@@H](C)C(C)C)CC[C@@H]23)C[C@@H](O)C[C@@H]1O", "activity change, negative = inhibition": "-75% (active)"}
{"smiles": "C[C@H]1CNCCCN1S(=O)(=O)c1cccc2cncc(F)c12", "activity change, negative = inhibition": "-2.52% (inactive)"}
{"smiles": "Cc1cccc(C)c1NC(=O)c1cc(S(N)(=O)=O)c(Cl)cc1O", "activity change, negative = inhibition": "15.4% (inactive)"}
{"smiles": "CC(=O)[C@H]1CCC2C3CC=C4C[C@@H](O)CC[C@]4(C)C3CC[C@@]21C", "note": "(some centres not stated)", "activity change, negative = inhibition": "1.09% (inactive)"}
{"smiles": "COC(=O)Cc1cccn1C", "activity change, negative = inhibition": "10.9% (inactive)"}
{"smiles": "Fc1cccc(/C=N/N=C/c2cccc(F)c2)c1", "activity change, negative = inhibition": "8.5% (inactive) and 8.55% (inactive)"}
{"smiles": "CC(=O)N[C@@H](Cc1ccccc1)C(=O)O", "activity change, negative = inhibition": "16.5% (inactive)"}
{"smiles": "CC(=O)O[C@@H]1C[C@H]2C(C)(C)C(=O)C=C[C@]2(C)[C@H]2CC[C@@]3(C)[C@H](c4ccoc4)OC(=O)[C@H]4O[C@]43[C@@]21C", "activity change, negative = inhibition": "26.1% (inactive)"}
{"smiles": "O=c1cc(O)c(Cl)c[nH]1", "activity change, negative = inhibition": "4.32% (inactive)"}
{"smiles": "OC[C@H]1NC[C@@H](O)[C@@H](O)[C@@H]1O", "activity change, negative = inhibition": "13.1% (inactive)"}
{"smiles": "O=c1c2ccccc2nc2n1CCc1c-2[nH]c2ccccc12", "activity change, negative = inhibition": "249% (inactive)"}
{"smiles": "O=C(O)COCCN1CCN([C@H](c2ccccc2)c2ccc(Cl)cc2)CC1", "activity change, negative = inhibition": "-64.2% (inactive)"}
{"smiles": "C=C1C(=O)[C@]23[C@H](O)[C@H]1CC[C@@H]2[C@@]12CO[C@]3(O)C[C@@H]1C(C)(C)CC[C@@H]2O", "activity change, negative = inhibition": "-77.5% (active) and 3.05% (inactive)"}
{"smiles": "C#C[C@]1(O)CCC2C3CCC4=Cc5oncc5C[C@]4(C)C3CC[C@@]21C", "note": "(some centres not stated)", "activity change, negative = inhibition": "-82.2% (active) and -83.7% (active)"}
{"smiles": "C[C@@H]1O[C@@H](O[C@@H]2[C@H](Oc3cc(O)c(C(=O)CCc4ccc(O)cc4)c(O)c3)O[C@H](CO)[C@@H](O)[C@@H]2O)[C@H](O)[C@H](O)[C@H]1O", "activity change, negative = inhibition": "5.31% (inactive)"}
{"smiles": "Cc1cc(C2CCCCC2)n(O)c(=O)c1", "activity change, negative = inhibition": "-76.5% (active) and -74.6% (active) and -92.8% (active)"}
{"smiles": "Nc1[nH]nc2nnc(-c3c(-c4ccccc4)nn4ccccc34)cc12", "activity change, negative = inhibition": "-19.2% (inactive)"}
{"smiles": "CCCCCCCCCCCCCCCCCCCCCC(=O)O", "activity change, negative = inhibition": "-1.78% (inactive)"}
